D1 antag: blocks dopamine activation of the human D1 receptor. P21728. 3.2% of 360,000 active. activity change, negative = inhibition, % at 10 µM. HEK293 TREx D1 cells, calcium flux, dopamine EC80; active compounds read low. AID 504652; in the data active means activity change below about -30%; further: on the % scale 0 is the no-effect control and ±100 the full control effect
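Inducible Hek293 Trex D1 cells (tetracycline, overnight, 30 C). Calcium dye 30–90 min RT. Antagonist mode: EC80 dopamine added after 180 s compound read.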
D1 agonist: human D1 receptor agonism | P21728 | HEK293 T-REx D1 cells, calcium flux, agonist mode | activation, % at 2 µM | 1% of 360,000 active | AID 504660; further: 0% is about no effect
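Inducible HEK293 T-REx D1 cells, force-coupled to calcium signalling, were plated at 4000 cells/well with tetracycline and held overnight at 30 C. After no-wash calcium dye loading, compound-evoked calcium rise over 180 s flagged agonists.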
D1 PAM: enhances dopamine response at the human D1 receptor; P21728; HEK293 TREx D1 cells, calcium flux, dopamine EC20 potentiation; potentiation, % at 10 µM; 0.036% of 360,000 active; AID 504651; in the data active means potentiation above about 30%; further: 0% is about no effect
TRHR agonist: agonists of human TRH receptor. P34981. TRHR cells, calcium flux fluo-8, FDSS agonist mode. activation, % at 2 µM. 0.18% of 360,000 active. AID 493084; further: 0% is about no effect
Target sequence (P34981 whole entry, looked up): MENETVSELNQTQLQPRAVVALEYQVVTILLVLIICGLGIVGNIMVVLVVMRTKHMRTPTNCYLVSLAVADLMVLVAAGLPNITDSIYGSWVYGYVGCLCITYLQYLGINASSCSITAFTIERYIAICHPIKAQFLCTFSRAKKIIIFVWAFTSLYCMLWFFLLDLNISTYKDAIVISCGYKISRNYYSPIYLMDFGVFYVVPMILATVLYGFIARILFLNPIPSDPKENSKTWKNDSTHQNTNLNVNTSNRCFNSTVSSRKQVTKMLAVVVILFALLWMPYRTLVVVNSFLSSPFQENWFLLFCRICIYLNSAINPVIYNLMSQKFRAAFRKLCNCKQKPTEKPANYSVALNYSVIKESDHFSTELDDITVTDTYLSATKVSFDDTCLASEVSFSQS
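TRHR-expressing cells loaded with fluo-8 calcium dye; 23 nL library compound pin-transferred, kinetic FDSS fluorescence (Ex 480/Em 530) recorded about 180 s for agonist-induced calcium release, before a 10 nM TRH EC20 addition for potentiator mode.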
TRHR enhancer: allosteric enhancers of human TRH receptor; TRHR cells, fluo-8 calcium fluorescence, EC20 TRH enhancement; enhancement, % at 2 µM; 0.66% of 360,000 active; in the data active means enhancement above about 30%; further: 0% is about no effect
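TRHR-expressing cells loaded with fluo-8 calcium dye were read kinetically (ex 480/em 530) during compound addition, then stimulated with an EC20 of TRH (10 nM final). Enhancement of the Gq-mediated intracellular calcium response was scored.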
Active calls of the source: *. Hits are enriched below; roughly 4.7% of the tested compounds scored in any of these assays. Unless noted, no stated cut-off is given here; in the data, active means activation above about 30%; inactive means the rest.

`O=C(CNC(=O)c1ccccc1)OC(C(=O)Nc1ccc2c(c1)OCO2)c1ccccc1` (centres undefined) gave D1 antag -1, D1 agonist 1, D1 PAM 4, TRHR agonist -1 and TRHR enhancer -1.
For CC(=O)NCCCc1nc2ccccc2n1Cc1ccccc1C the results were D1 antag 6, D1 agonist 42*, D1 PAM -12, TRHR agonist 0 and TRHR enhancer 1.
For Cc1cc(OCC(=O)Nc2cccc(S(=O)(=O)N3CCCCC3)c2)ccc1Cl the results were D1 antag -22, D1 agonist 11, D1 PAM -5, TRHR agonist 1 and TRHR enhancer -1.
Screening CCc1nnc(NC(=O)CSCc2cc(=O)c3ccc(C)cc3[nH]2)s1 returned D1 antag -2, D1 agonist 4, D1 PAM -1, TRHR agonist 0 and TRHR enhancer 6.
For Cc1c(Cl)cccc1NC(=O)COCc1cc(-c2ccc3c(c2)OCO3)on1 the results were D1 antag -2, D1 agonist 13, D1 PAM 5, TRHR agonist 1 and TRHR enhancer 10.
Screening CC1(C)Cc2c(sc(NC(=O)c3ccc(S(=O)(=O)N4CCCCCC4)cc3)c2C#N)C(C)(C)N1 returned D1 antag -1, D1 agonist 3, D1 PAM -1, TRHR agonist -1 and TRHR enhancer 5.
CCC(=O)N1c2ccccc2CC1C(=O)NCCN1CCN(c2ccccc2F)CC1 (centres undefined) was read as D1 antag -3, D1 agonist -1, D1 PAM -1, TRHR agonist 0 and TRHR enhancer -1.
`Cc1cc(C)cc(NC(=O)CN2CCN(c3ccccc3)CC2)c1` gave D1 antag -32*, D1 agonist 0, D1 PAM -4, TRHR agonist -1 and TRHR enhancer 8.
Screening Nc1ccccc1Sc1ccc(C(=O)c2ccccc2C(=O)O)cc1[N+](=O)[O-] returned D1 antag 0, D1 agonist 2, D1 PAM 1, TRHR agonist 0 and TRHR enhancer -4.
Screening Cc1ccc(C)c(NC(=O)CN2C(=O)CCc3ccccc32)c1 returned D1 antag -7, D1 agonist -1, D1 PAM 2, TRHR agonist 0 and TRHR enhancer 2.
Cc1ccc(C(NC(=O)c2cccc(S(=O)(=O)N3CCN(C)CC3)c2)c2ccccc2)cc1 (centres undefined) was read as D1 antag -66*, D1 agonist 5, D1 PAM -1, TRHR agonist 1 and TRHR enhancer 2.
Screening CC(C)(C)NC(=O)CCc1nnc(Cc2c[nH]c3ccccc23)o1 returned D1 antag -51*, D1 agonist 3, D1 PAM -3, TRHR agonist -1 and TRHR enhancer -10.
Screening N#Cc1nc(Nc2cc(F)cc(F)c2)c2ncn(C3CCCC3)c2n1 returned D1 antag 1, D1 agonist 3, D1 PAM 3, TRHR agonist 1 and TRHR enhancer 2.
Screening CCN(CC)S(=O)(=O)c1ccc(S(=O)(=O)N(Cc2ccccn2)Cc2ccco2)cc1 returned D1 antag -56*, D1 agonist 31*, D1 PAM -12, TRHR agonist -1 and TRHR enhancer 1.
O=C(Cn1c(=O)n(-c2ccc(F)cc2)c(=O)c2sccc21)NC1CCCCC1 was read as D1 antag -61*, D1 agonist 1, D1 PAM -3, TRHR agonist 0 and TRHR enhancer -1.
Screening O=C(Nc1cccc(C(F)(F)F)c1)Nc1ccc2snnc2c1 returned D1 antag -69*, D1 agonist 37*, D1 PAM -3, TRHR agonist 3 and TRHR enhancer 6.
COc1ccc(S(=O)(=O)NCc2cccs2)cc1 was read as D1 antag -32*, D1 agonist 3, D1 PAM -3, TRHR agonist -2 and TRHR enhancer -5.
For c1ccc(N2CCN(c3nc(NCc4ccco4)c4ccccc4n3)CC2)cc1 the results were D1 antag -78*, D1 agonist 1, D1 PAM -16, TRHR agonist 0 and TRHR enhancer 3.
For CCCNC(=O)c1cnn2c(C(F)F)cc(-c3ccccc3)nc12 the results were D1 antag -6, D1 agonist 2, D1 PAM -4, TRHR agonist 0 and TRHR enhancer 30*.
For COc1ccc(NC(=O)Cn2nc3c(cc2=O)CCCC3)cc1Cl the results were D1 antag -3, D1 agonist 0, D1 PAM -4, TRHR agonist 1 and TRHR enhancer 3.
Screening COc1cccc(NC(=S)N2CCC(Cc3ccccc3)CC2)c1 returned D1 antag -37*, D1 agonist 1, D1 PAM -3, TRHR agonist 0 and TRHR enhancer 0.
COc1ccc(-c2ccc3c(N)c(C(=O)c4ccc(OC)c(OC)c4)sc3n2)cc1 was read as D1 antag -17, D1 agonist 78*, D1 PAM -3, TRHR agonist 15 and TRHR enhancer 4.
`CSc1ccc(Cl)c(C(=O)N(C)CC(=O)Nc2ccc(N3CCOCC3)cc2)c1` gave D1 antag 10, D1 agonist 3, D1 PAM -4, TRHR agonist 0 and TRHR enhancer -1.
`COc1ccc(Cl)cc1-n1nnc(-c2nc(-c3ccccc3)no2)c1C` gave D1 antag -57*, D1 agonist 2, D1 PAM -1, TRHR agonist 0 and TRHR enhancer -20.
`O=C(CSc1nnc(CNC(=O)c2c(F)cccc2Cl)o1)Nc1ccc2c(c1)OCO2` gave D1 antag -14, D1 agonist 2, D1 PAM 0, TRHR agonist 1 and TRHR enhancer 15.
Screening COc1ccc(CNC(=O)COC(=O)CCCOc2ccc(Cl)cc2Cl)cc1 returned D1 antag -3, D1 agonist 31*, D1 PAM 4, TRHR agonist -1 and TRHR enhancer -1.
For O=C(Nc1ccnn1C1CCN(Cc2ccc(Cl)cc2)CC1)C1CCCC1 the results were D1 antag -6, D1 agonist 9, D1 PAM -3, TRHR agonist 0 and TRHR enhancer -1.
For Cc1cccc2sc(N3CCN(C(=O)c4cccs4)CC3)nc12 the results were D1 antag -9, D1 agonist 4, D1 PAM -8, TRHR agonist 0 and TRHR enhancer -6.
Screening CCN(CC)CCNc1nc2ccccc2n1C returned D1 antag -37*, D1 agonist 2, D1 PAM -1, TRHR agonist 0 and TRHR enhancer -1.
